Results published in PubChem BioAssay AID1159580 (chemical genetic matrix, 2015).
Hit rate of the full screen: of about 5,500 compounds, about 2,000 (36%) were called active. Roughly 18% stayed inconclusive and do not appear here. No stated cut-off is given here; in the data, active means normalized growth mostly below about 0.91 (no sharp cut-off); inconclusive means no clear call, values can overlap the other calls; inactive means mostly above about 0.92. Some of the results follow.

Test: chemical genetic growth profiling, strain panel (AID 1159580);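 further: tested at 20 µM; growth read once vehicle control cultures reached saturation at 30 °C; 1 = growth at the plate median or of vehicle wells; lower values mean less growth of the strain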
Details: growth OD

Measured: normalized growth

OCC(O)CN1CCN(c2ccccc2)CC1 (configuration not stated)
inactive: S. cerevisiae deletion strains, locus YJR075W, strain HOC1, active compounds read low 0.987 | S. cerevisiae deletion strains, locus YKL009W, strain mrt4, active compounds read low 1.01 | S. cerevisiae deletion strains, locus YKL068W, active compounds read low 0.994 | S. cerevisiae deletion strains, locus YKL085W, strain MDH1 (second series), active compounds read low 0.99 | S. cerevisiae deletion strains, locus YKL085W, strain MDH1, active compounds read low 0.99 | S. cerevisiae deletion strains, locus YKL160W, strain elf1, active compounds read low 0.958 | S. cerevisiae deletion strains, locus YKL190W, strain CNB1, active compounds read low 1.01 | S. cerevisiae deletion strains, locus YKR001C, strain vps1, active compounds read low 1 | S. cerevisiae deletion strains, locus YKR026C, strain gcn3, active compounds read low 0.977 | S. cerevisiae deletion strains, locus YKR091W, strain srl3, active compounds read low 0.982 | S. cerevisiae deletion strains, locus YLL001W, strain dnm1, active compounds read low 0.988 | S. cerevisiae deletion strains, locus YLL026W, active compounds read low 0.988 | S. cerevisiae deletion strains, locus YLL041C, strain sdh2, active compounds read low 0.975 | S. cerevisiae deletion strains, locus YLR027C, strain aat2, active compounds read low 0.992 | S. cerevisiae deletion strains, locus YLR039C, strain RIC1, active compounds read low 1.04 | S. cerevisiae deletion strains, locus YLR058C, strain SHM2, active compounds read low 0.994 | S. cerevisiae deletion strains, locus YLR102C, strain apc9, active compounds read low 1 | S. cerevisiae deletion strains, locus YLR113W, strain HOG1, active compounds read low 0.999 | S. cerevisiae deletion strains, locus YLR221C, strain rsa3, active compounds read low 0.973 | S. cerevisiae deletion strains, locus YLR258W, strain gsy2, active compounds read low 0.992 | S. cerevisiae deletion strains, locus YLR262C, strain YPT6 (second series), active compounds read low 0.959 | S. cerevisiae deletion strains, locus YLR262C, strain YPT6, active compounds read low 1.05 | S. cerevisiae deletion strains, locus YLR268W, strain sec22, active compounds read low 0.953 | S. cerevisiae deletion strains, locus YLR320W, strain mms22, active compounds read low 1 | S. cerevisiae deletion strains, locus YLR330W, strain CHS5, active compounds read low 1.02 | S. cerevisiae deletion strains, locus YLR342W, strain FKS1 (second series), active compounds read low 1.02 | S. cerevisiae deletion strains, locus YLR342W, strain FKS1, active compounds read low 0.993 | S. cerevisiae deletion strains, locus YLR357W, strain rsc2, active compounds read low 0.987 | S. cerevisiae deletion strains, locus YLR370C, strain arc18, active compounds read low 0.978 | S. cerevisiae deletion strains, locus YLR371W, strain rom2, active compounds read low 1 | S. cerevisiae deletion strains, locus YLR384C, strain iki3, active compounds read low 0.987 | S. cerevisiae deletion strains, locus YLR418C, strain cdc73, active compounds read low 0.971 | S. cerevisiae deletion strains, locus YML016C, strain PPZ1, active compounds read low 0.992 | S. cerevisiae deletion strains, locus YML032C, strain rad52, active compounds read low 0.988 | S. cerevisiae deletion strains, locus YML120C, strain ndi1, active compounds read low 0.982 | S. cerevisiae deletion strains, locus YML124C, strain tub3, active compounds read low 0.989 | S. cerevisiae deletion strains, locus YMR058W, strain fet3, active compounds read low 0.969 | S. cerevisiae deletion strains, locus YMR078C, strain ctf18, active compounds read low 0.978 | S. cerevisiae deletion strains, locus YMR125W, strain sto1, active compounds read low 0.995 | S. cerevisiae deletion strains, locus YMR129W, active compounds read low 0.981 | S. cerevisiae deletion strains, locus YMR205C, strain PFK2, active compounds read low 1.01 | S. cerevisiae deletion strains, locus YMR223W, strain ubp8, active compounds read low 1.01 | S. cerevisiae deletion strains, locus YMR231W, strain pep5, active compounds read low 0.989 | S. cerevisiae deletion strains, locus YMR263W, strain SAP30, active compounds read low 0.989 | S. cerevisiae deletion strains, locus YMR307W, strain GAS1, active compounds read low 1.03 | S. cerevisiae deletion strains, locus YNL067W, strain RPL9B, active compounds read low 0.988 | S. cerevisiae deletion strains, locus YNL071W, strain lat1, active compounds read low 0.985 | S. cerevisiae deletion strains, locus YNL128W, strain TEP1, active compounds read low 1 | S. cerevisiae deletion strains, locus YNL153C, strain GIM3, active compounds read low 0.988 | S. cerevisiae deletion strains, locus YNL183C, strain NPR1, active compounds read low 0.908 | S. cerevisiae deletion strains, locus YNL209W, strain ssb2, active compounds read low 0.983 | S. cerevisiae deletion strains, locus YNL233W, strain BNI4, active compounds read low 1.01 | S. cerevisiae deletion strains, locus YNL248C, strain rpa49, active compounds read low 0.925 | S. cerevisiae deletion strains, locus YNL250W, strain rad50, active compounds read low 0.988 | S. cerevisiae deletion strains, locus YNL271C, strain bni1, active compounds read low 0.985 | S. cerevisiae deletion strains, locus YNL298W, strain CLA4, active compounds read low 0.985 | S. cerevisiae deletion strains, locus YNL307C, strain MCK1, active compounds read low 0.997 | S. cerevisiae deletion strains, locus YNL322C, strain KRE1 (second series), active compounds read low 0.97 | S. cerevisiae deletion strains, locus YNL322C, strain KRE1, active compounds read low 1 | S. cerevisiae deletion strains, locus YNR049C, strain mso1, active compounds read low 0.974 | S. cerevisiae deletion strains, locus YNR052C, strain pop2, active compounds read low 1 | S. cerevisiae deletion strains, locus YOL006C, strain TOP1, active compounds read low 0.981 | S. cerevisiae deletion strains, locus YOL012C, strain htz1 0.702 | S. cerevisiae deletion strains, locus YOL147C, strain pex11, active compounds read low 0.991 | S. cerevisiae deletion strains, locus YOR001W, strain rrp6, active compounds read low 0.943 | S. cerevisiae deletion strains, locus YOR061W, strain CKA2, active compounds read low 0.999 | S. cerevisiae deletion strains, locus YOR069W, strain VPS5, active compounds read low 0.986 | S. cerevisiae deletion strains, locus YOR070C, strain gyp1, active compounds read low 0.992 | S. cerevisiae deletion strains, locus YOR080W, strain dia2, active compounds read low 0.988 | S. cerevisiae deletion strains, locus YOR083W, strain WHI5, active compounds read low 0.934 | S. cerevisiae deletion strains, locus YOR106W, strain vam3, active compounds read low 0.943 | S. cerevisiae deletion strains, locus YOR136W, strain idh2, active compounds read low 0.994 | S. cerevisiae deletion strains, locus YOR144C, strain elg1, active compounds read low 0.993 | S. cerevisiae deletion strains, locus YOR184W, strain ser1, active compounds read low 1 | S. cerevisiae deletion strains, locus YOR231W, strain MKK1, active compounds read low 0.979 | S. cerevisiae deletion strains, locus YOR265W, strain rbl2, active compounds read low 0.985 | S. cerevisiae deletion strains, locus YOR270C, strain vph1, active compounds read low 0.981 | S. cerevisiae deletion strains, locus YOR290C, strain snf2, active compounds read low 0.962 | S. cerevisiae deletion strains, locus YOR316C, strain cot1, active compounds read low 0.985 | S. cerevisiae deletion strains, locus YPL051W, strain arl3, active compounds read low 0.974 | S. cerevisiae deletion strains, locus YPL055C, strain LGE1, active compounds read low 1 | S. cerevisiae deletion strains, locus YPL078C, strain atp4, active compounds read low 0.932 | S. cerevisiae deletion strains, locus YPL106C, strain sse1, active compounds read low 0.961 | S. cerevisiae deletion strains, locus YPL240C, strain hsp82, active compounds read low 0.972 | S. cerevisiae deletion strains, locus YPL241C, strain CIN2, active compounds read low 0.997 | S. cerevisiae deletion strains, locus YPL256C, strain CLN2, active compounds read low 0.964 | S. cerevisiae deletion strains, locus YPR119W, strain clb2, active compounds read low 0.992 | S. cerevisiae deletion strains, locus YPR141C, strain kar3, active compounds read low 0.987 | S. cerevisiae deletion strains, locus YPR163C, strain tif3, active compounds read low 0.988 | S. cerevisiae deletion strains, locus YPR167C, strain met16, active compounds read low 0.989 | S. cerevisiae deletion strains, strain wtn01, active compounds read low 0.95 | S. cerevisiae strains, strain wild type, active compounds read low 1
